Our source for the Potency and activity change, positive = activation values is PubChem BioAssay AID1458 (National Center for Advancing Translational Sciences (NCATS), 2008).

Hit rate of the full screen: of about 210,000 compounds, about 5,900 (2.8%) were called active. Entries that show only a call come without a potency. Roughly 5% stayed inconclusive and do not appear here. The sample holds actives, similar compounds and a random draw of the others, so the mix is not that of the screen. Values without a mark were called inactive. Calls come from the whole dose curve; as a rule, active = well fitted activation curve with a large enough effect; inconclusive = small, poorly fitted or top-dose-only effect; inactive = no such curve, though single readings can be large or run the other way.
Potency is the fitted concentration of half-maximal effect.

This assay can be described thus: qHTS Assay for Enhancers of SMN2 Splice Variant Expression. Note: nearly all actives have a fitted effect of over 55% in size. Conditions: HEK293 SMN2-luciferase splicing reporter, luminescence, 30-36 h; series mostly up to 46.1 µM. Put shortly:
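HEK293 cells carry an SMN2 minigene-luciferase reporter in which exon 7 inclusion puts luciferase in frame. Cells were seeded at 2000 cells/well, attached for 10-12 hours, then exposed to compounds for 30-36 hours at 37C before ONE-Glo luminescence.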
For the molecule `COc1ccc(-c2nc3ccccc3s2)cc1NC(=O)COc1ccccc1C`, the Potency result is “inactive”.
Same read-out and setting: then `COc1cc2nc(NCC(C)c3ccccc3)n3nc(-c4ccccc4)nc3c2cc1OC` (stereo not drawn), with “inactive”; and `COc1ccc(N2CCN(C(=O)C3CCCN(C(=O)c4cc5sccc5n4C)C3)CC2)cc1` (stereo not drawn), with “inactive”; and `Cc1ccc(NC(=O)c2cccs2)cc1S(=O)(=O)N(C)C`, with “inactive”.
Turning to `COc1ccc(C2=Nc3cc(C)ccc3OC2)cc1`, the Potency is 2.82 µM (active).
As for `Cc1ccc(Cl)cc1NC(=O)C1CCCN(c2cnccn2)C1` (stereo not drawn), the Potency result is “inactive”.
Turning to `O=C(O)c1ccc(N=NN2CCOCC2)cc1`, the activity change, positive = activation was -3.34% [at 1.84 µM].
As to `Cc1cc(C)c2oc(C(=O)Nc3c(C(=O)Nc4ccccc4)oc4ccccc34)cc(=O)c2c1`, the Potency entry is “inactive”.
On the same count and under the same terms, then `C=CCNc1cnn(-c2ccc(C)cc2)c(=O)c1Cl`, with 11.2 µM (active); and `C/C=C/c1ccc(OCCOc2ccc(C=O)cc2OC)c(OC)c1`, with “inactive”.
Still for that read-out and setting: under `COc1cc(C)c(Cl)cc1S(=O)(=O)n1ccnc1` stands “inactive”; under `Cc1ccc(NC(=S)Nc2ncccc2C)c(C)c1`, 12.6 µM (active); under `COc1ccc(C(=O)Nc2ccc(S(=O)(=O)NC(C)C)cc2)cc1`, “inactive”.
Same read-out and setting: then `Cc1ccc(S(=O)(=O)c2nc(-c3ccco3)oc2SCC(=O)Nc2ccc(F)cc2)cc1`, with “inactive”.
For `COc1cc(SC)ccc1C(=O)Nc1nc(C)cs1`, the Potency entry is “inactive”.
Same read-out and setting: under `Cc1ccc(NC(=O)CN2CCC(C(N)=O)CC2)cc1[N+](=O)[O-]` stands “inactive”.
In the case of `CCCNC(=O)CCn1nc(-c2ccccc2)c2ccccc2c1=O`, the Potency result was “inactive”.
Turning to `COc1ccc(N(CC(=O)NCCc2ccc(Cl)cc2)S(=O)(=O)c2c(C)nn(C)c2C)cc1`, the Potency result is “inactive”.
For the molecule `COc1cccc(OCCOc2cccc(/C=N/n3cnnc3)c2)c1`, the Potency was 8.91 µM (active).
The same measure, in the same setting: under `COc1cc(NC(=O)CN(C)S(=O)(=O)c2ccc3nc(C)sc3c2)cc(OC)c1` stands “inactive”; under `CCOc1ccc(/C=N/Nc2nncc(-c3ccccc3)n2)cc1OC`, “inactive”; under `Oc1ccccc1-c1nc2ccc(Cl)cn2c1Nc1ccc2c(c1)OCCO2`, “inactive”.
With `NCCC(=O)c1ccccc1N`, the Potency entry was “inactive”.
Still for that read-out and setting: under `COCCNc1nc(N)c([N+](=O)[O-])c(NCCO)n1` stands “inactive”; under `COc1ccc(N2CCN(C(=O)CSc3nc4cc(OC)c(OC)cc4cc3C#N)CC2)cc1`, “inactive”.
For the molecule `Cc1cc(C)nc(Nc2cc([N+](=O)[O-])ccc2C)n1`, the Potency entry was “inactive”.
Still for that read-out and setting: under `O=C(/C=C/c1ccc(Cl)cc1)Nc1ccc(S(=O)(=O)Nc2ncccn2)cc1` stands “inactive”; under `Cc1cc2nc(-c3ccc(NC(=O)c4cccnc4)cc3)oc2cc1C`, 12.6 µM (active).
As for `COc1ccc(C(=O)N/N=c2\oc3ccccc3cc2C(N)=O)cc1`, the Potency result was “inactive”.
Same read-out and setting: under `COc1cccc(OC)c1C(=O)Nc1ccc(N2CCCCC2)cc1` stands “inactive”.
The same measure, in the same setting: then `O=C(CSc1nnc(CNC(=O)c2ccccc2)n1-c1ccc(F)cc1)Nc1ccccc1F`, with “inactive”; and `Cc1cccc(NC(=O)CN(c2ccc(C(C)C)cc2)S(=O)(=O)c2c(C)nn(C)c2C)c1C`, with “inactive”.
For the molecule `COc1ccccc1CNC(=O)C(Cc1ccccc1)NS(=O)(=O)c1ccc2c(c1)oc(=O)n2C` (stereo not drawn), the Potency entry was “inactive”.
On to `CCc1ccccc1NS(=O)(=O)c1ccc2nc(-c3ccccc3)[nH]c2c1`, for which the Potency result is “inactive”.
The same measure, in the same setting: then `Cc1cccc(NC(=O)CSc2nc3c(oc4ccccc43)c(=O)n2-c2ccc(F)cc2)c1`, with “inactive”; and `COc1ccc(OC)c(N=Cc2c(O)[nH]c3ccccc23)c1`, with “inactive”; and `Cc1ccccc1Nc1nc(N)nc(CN2CCN(c3ccccn3)CC2)n1`, with “inactive”.
Consider `C/C(=N\NC(=O)OC(C)(C)C)c1ccc[nH]1`, for which the Potency was 12.6 µM (active).
The same measure, in the same setting: under `COC(=O)c1ccc(CSc2ccc3nnc(-c4ccccc4)n3n2)o1` stands “inactive”.
On the same count and under the same terms, then `CCc1nn(CC(=O)N2CCN(c3cccc(C(F)(F)F)c3)CC2)c(=O)c2cc3occc3n12`, with “inactive”.
As to `Cc1ccc(NC(=O)Nc2ccccc2)c(Br)c1`, the Potency was 12.6 µM (active).
Turning to `O=C(CCN1C(=O)c2ccncc2C1=O)Nc1ccc2c(c1)OCCO2`, the Potency entry was “inactive”.
Same read-out and setting: then `COc1ccc(NC(=O)c2ccccc2[N+](=O)[O-])cc1OC`, with “inactive”.
Regarding `Cc1ccccc1Nc1nc(N)nc(CSc2ccccc2)n1`, the Potency is 14.1 µM (active).
For the molecule `COc1ccccc1CNC(=O)c1ccc(SC)cc1OC`, the Potency entry is “inactive”.
Same read-out and setting: then `COc1ccccc1-c1cc(C(F)(F)F)nc(S(=O)(=O)CCCC(=O)Nc2ccc(F)cc2F)n1`, with “inactive”.
On the same count and under the same terms, then `O=C(Cn1ncc2c3ccccc3n(Cc3ccccc3)c2c1=O)NCc1ccccn1`, with “inactive”; and `O=C(Nc1cccc(C(=O)N2CCCC2)c1)c1ccccc1`, with “inactive”.
Regarding `CCOC(=O)c1ccc(NC2=CC(c3ccc(OCC)cc3)N(c3ccc(C(=O)OCC)cc3)C2=O)cc1` (stereo not drawn), the Potency entry is “inactive”.
For the molecule `O=S(=O)(NCC(c1ccccc1)N1CCc2ccccc21)c1ccccc1` (stereo not drawn), the Potency entry is “inactive”.
For the molecule `CCCN1CCN(CCCNC(=O)Cn2nc(CC)n3c(cc4occc43)c2=O)CC1`, the Potency entry is “inactive”.
On the same count and under the same terms, under `COc1ccc(CNC(=O)CC2Oc3ccc(C)cc3NC2=O)cc1` (stereo not drawn) stands “inactive”; under `O=C(NC1CCC(O)CC1)c1ccc(S(=O)(=O)NCc2ccco2)cc1` (stereo not drawn), “inactive”; under `Cc1cccc(NC(=O)Cn2c(=O)n(CCC(C)C)c(=O)c3cccnc32)c1`, “inactive”.
Still for that read-out and setting: then `O=C(/C=C\c1ccc2c(c1)OCO2)NC1(C(=O)Nc2ccc3c(c2)OCCO3)CCCCC1`, with “inactive”.
For the molecule `COc1cccc(-c2cc(C(=O)N3CCN(c4ccccc4OC)CC3)no2)c1`, the Potency result was “inactive”.
Regarding `CCN(CC)CCNC(=O)Cn1ncc2c3ccccc3n(Cc3ccccc3C)c2c1=O`, the Potency result was “inactive”.
On to `S=C(c1ccc(-c2ccccc2)o1)N1CCCCC1`, for which the Potency was 12.6 µM (active).
Same read-out and setting: under `CCN(CC)S(=O)(=O)c1ccc2c(c1)N(CC(=O)NCc1ccccc1)C(=O)CS2` stands “inactive”; under `CCc1ccc(NC(=O)Cn2c(=O)n(CCC(=O)NCc3ccc4c(c3)OCO4)c(=O)c3ccccc32)cc1`, “inactive”.
Consider `CC(=O)C1C(c2cccc(Oc3ccccc3)c2)NC(=O)NC1(O)C(F)(F)F` (stereo not drawn), for which the Potency result is “inactive”.
Still for that read-out and setting: then `O=C(CSC(=S)N1CCOCC1)c1ccccc1`, with 0.794 µM (active); and `COc1cc(/C=N/n2c(C)n[nH]c2=S)ccc1OCc1ccccc1`, with 12.6 µM (active); and `CCOC(=O)c1c(C)oc2ccc(N(C(=O)c3ccncc3)S(=O)(=O)c3ccc(CC)cc3)cc12`, with “inactive”.
`COc1ccc(C(=O)Nc2ccc(F)cc2F)cc1`: the Potency was 10 µM (active).
As for `CCOC(=O)c1ccc(NC(=O)CC2C(=O)N(c3ccccc3)C(=O)N2Cc2cccs2)cc1` (stereo not drawn), the Potency result was “inactive”.
With `CCOC(=O)CSc1nnc(-c2ccncc2)o1`, the Potency result is “inactive”.
On the same count and under the same terms, under `O=C(c1cccs1)C1C(c2ccc(Br)cc2)NC(=S)NC1(O)C(F)(F)F` (stereo not drawn) stands 12.6 µM (active).
Same read-out and setting: under `COc1ccc(NC(=O)C(=O)NCc2ccco2)cc1` stands “inactive”; under `Cc1ccc(C(=O)Nc2ccc(OCc3cc(=O)n4c(C)csc4n3)cc2)cc1`, “inactive”; under `CCn1cc(C(=O)NCc2ccccc2)c(=O)c2cc(S(=O)(=O)N3CCCCC3)ccc21`, “inactive”.
On the same count and under the same terms, then `CCC(=O)Nc1cccc(NC(=O)c2cccnc2)c1`, with “inactive”; and `CCOC(=O)c1sc(NC(=O)COc2ncnc3ccccc23)c(C(=O)OCC)c1C`, with “inactive”.
`COc1ccc(CCNC(=O)CCCn2c(=O)c3ccccc3n(Cc3ccc(C)cc3)c2=O)cc1OC`: the Potency result was “inactive”.
In the case of `Cc1ccc(CCNC(=O)Cn2c(-c3cccs3)cc3cc(F)ccc32)cc1`, the Potency entry was “inactive”.
On the same count and under the same terms, under `COc1ccc(C(=O)Nc2onc3c2CCCC3)cc1` stands 0.794 µM (active); under `CCCN(CCC)c1ccc(C(O)c2nnc(-c3ccccc3)o2)cc1` (stereo not drawn), “inactive”; under `COc1ccc(Nc2nc(-c3ccccc3)cs2)cc1`, 10 µM (active).
The same measure, in the same setting: under `COC(=O)CC1Oc2ccccc2-n2cc(-c3ccccc3)nc21` (stereo not drawn) stands “inactive”; under `O=C(CSCc1ccccc1)N1CCc2ccccc21`, 12.6 µM (active).
In the case of `CCOc1ccc2cc(C#N)c(SCC(=O)OC)nc2c1`, the Potency is 11.2 µM (active).
Still for that read-out and setting: under `Cc1ccc(-c2cc(C(=O)NCc3cn(C)nc3C)c3cc(Br)ccc3n2)cc1` stands “inactive”; under `O=C(NCN1CCN(CCO)CC1)c1cnccn1`, “inactive”.
Still for that read-out and setting: then `Cc1ccc(S(=O)(=O)Nc2nc(C)cc(N/N=C/c3ccc(O)cc3)n2)cc1`, with “inactive”.
Still for that read-out and setting: then `CC(=O)Nc1cc2ccc(OC(C)=O)cc2oc1=O`, with “inactive”.
For the molecule `CCOc1cc(/C=C(\C#N)C(=O)Nc2ccccc2C)ccc1OCc1cc(=O)n2nc(CC)sc2n1`, the Potency entry is “inactive”.
Consider `CC(C)c1nc(-c2ccccn2)no1`, for which the Potency result is “inactive”.
As for `CC(=O)NCCc1nc2cc(NC(=O)c3ccccc3)ccc2n1C`, the Potency is 22.4 µM (active).
Regarding `Cc1ccccc1CNC(=O)Cn1c(C)c2cnn(-c3ccccc3)c(=O)c2c1C`, the Potency result was “inactive”.
The same measure, in the same setting: under `COc1ccc(C(=O)NC(=S)Nc2ccc(N3CCCC3)cc2)cc1OC` stands “inactive”.
As for `Cc1nc(N2CCCCC2)sc1C=O`, the Potency result is “inactive”.
The same measure, in the same setting: under `CN(c1ccc(C(=O)NCc2ccccn2)cc1)S(C)(=O)=O` stands “inactive”; under `CCCCOC(=O)CSc1ncnc2sc3c(c12)CCC(C)C3` (stereo not drawn), “inactive”.
Still for that read-out and setting: under `COc1ccc(NS(=O)(=O)c2ccc(NC(=S)NC(=O)CC(C)C)cc2)cc1` stands “inactive”; under `Cn1c(=NC(=O)c2cnccn2)sc2ccccc21`, 12.6 µM (active); under `COc1ccc(Oc2coc3cc(OC(=O)c4cncc(Br)c4)ccc3c2=O)cc1`, “inactive”.
On the same count and under the same terms, then `Cc1ccc(SCC(=O)Nc2ncc(C)s2)cc1`, with “inactive”; and `Cc1nn(CC(=O)O)c(=O)c2cc3cc(F)ccc3n12`, with “inactive”.
Turning to `COc1cc(SC)ccc1C(=O)Nc1cc(C)ccn1`, the Potency was 2.24 µM (active).
Consider `Cc1ccc(C(=O)NCCNC(=O)c2ccccc2)cc1`, for which the Potency entry was “inactive”.
The same measure, in the same setting: then `CCCCN(CC)C(=O)c1c[nH]c2ccc(S(=O)(=O)Nc3cccc(OC)c3)cc2c1=O`, with “inactive”; and `CCN1CCN(Cc2c(O)ccc3oc(C)c(C(=O)Nc4ccc(C)cc4C)c23)CC1`, with “inactive”.
Same read-out and setting: under `CC(C)C(=O)Nc1cccc(C(=O)Nc2ccc3c(c2)OCO3)c1` stands 15.8 µM (active).
